Bioassay records deposited in PubChem BioAssay by National Center for Advancing Translational Sciences (NCATS).
An excerpt weighted towards active compounds, which were near 12% of everything screened.
Pf growth 48h: inhibits P. falciparum growth in the first generation, 48 h; P. falciparum luciferase growth in erythrocytes, 48 h; 5.9% of 310,000 active; Potency, µM (doses to about 28.7 µM), for inactives: at the highest dose activity change, negative = inhibition, most hits filed as inhibitors; AID 504832; note: % is set by controls: 0 for no effect and ±100 for the full control effect
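First compound was added to culture medium, then infected red cells at 0.1% parasitemia and 2% hematocrit (final). After incubation at 37 C under 5% CO2, luciferase detection reagent was dispensed and light output recorded.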
SARS PLP yeast: inhibitors of SARS-CoV papain-like protease in yeast. Potency, µM (titrated, usually from 32.9 µM), without a hit: at the top dose activity, positive = growth rescue, hits mostly activators. S. cerevisiae expressing SARS-CoV PLpro, growth rescue. 0.19% of 330,000 active. AID 485353; calls by dose curve; note: 0% is about no effect; nearly all actives have a fitted effect of over 55% in size
AmpC detergent: blocks E. coli AmpC beta-lactamase in detergent assay. P00811. AmpC hydrolysis of nitrocefin, absorbance 480 nm, 0.01% Triton. Potency, µM (titrated, usually from 114 µM), without a hit: at the highest dose activity change, negative = inhibition, usual class: inhibitors. 0.041% of 370,000 active;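 note: 0% = no-compound wells and -100% = no-enzyme wells; nearly all actives have a fitted effect of over 25% in size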
Target sequence (P00811 whole entry, looked up): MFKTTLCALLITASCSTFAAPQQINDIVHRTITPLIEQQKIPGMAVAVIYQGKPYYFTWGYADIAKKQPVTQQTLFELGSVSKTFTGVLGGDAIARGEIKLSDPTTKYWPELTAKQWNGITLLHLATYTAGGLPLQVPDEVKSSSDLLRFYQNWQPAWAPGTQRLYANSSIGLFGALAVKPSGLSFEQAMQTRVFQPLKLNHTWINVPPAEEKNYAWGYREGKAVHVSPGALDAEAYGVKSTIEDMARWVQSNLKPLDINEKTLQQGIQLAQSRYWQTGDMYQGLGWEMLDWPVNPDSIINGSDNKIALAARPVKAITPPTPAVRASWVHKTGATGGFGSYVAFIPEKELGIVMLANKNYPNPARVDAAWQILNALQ
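20 mM phosphate pH 7.0 + 0.01% (detergent screen) or 0.0001% Triton X-100; 5.3 nM AmpC reagent; cpd preinc 15 min RT; nitrocefin (800 uM stock) to start; A480 q20 s × 4 min; Activity was normalised to no-enzyme and no-compound control wells.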
Sm TGR inh: blocks Schistosoma mansoni thioredoxin glutathione reductase; Q962Y6; purified TGR, DTNB reduction, TNB absorbance 405 nm; Potency, µM (highest dose often 114 µM), for inactives: top-dose activity change, negative = inhibition, most hits filed as inhibitors; 3% of 360,000 active; AID 485364; note: % is set by controls: 0 for no effect and ±100 for the full control effect; nearly all actives have a fitted effect of over 60% in size
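First, TGR (20 nM dispensed) and NADPH were mixed with compound. Second, a 15 min room-temperature incubation followed. Third, further NADPH and then DTNB were added to start the reaction. Finally, TNB absorbance was monitored kinetically.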
Pf growth 96h: P. falciparum growth inhibition at 96 hour, primary screen for plastid delayed-death inhibitors; P. falciparum luciferase reporter growth, 96 h; Potency, µM (series often up to 28.7 µM), without a hit: at the top dose activity change, negative = inhibition, usual class: inhibitors; 6.9% of 320,000 active; note: % is set by controls: 0 for no effect and ±100 for the full control effect
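Two parasite generations (96 h, 37 C, 5% CO2) of compound exposure in infected erythrocytes (0.05% parasitemia, 2% hematocrit). Luciferase-reporter P. falciparum; decreased luminescence indicates inhibited growth, aimed at apicoplast-acting delayed death.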
AmpC inh no detg: inhibitors of E. coli AmpC beta-lactamase without detergent | AmpC nitrocefin hydrolysis, absorbance 480 nm, 0.0001% Triton | Potency, µM (top dose mostly 57.1 µM), inactives show top-dose activity change, negative = inhibition, actives largely listed as inhibitors | 0.52% of 330,000 active | P00811;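 note: plate controls were no compound for no effect and no enzyme for full effect; nearly all actives have a fitted effect of over 20% in size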
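20 mM phosphate pH 7.0 + 0.01% (detergent screen) or 0.0001% Triton X-100; 5.3 nM AmpC reagent; cpd preinc 15 min RT; nitrocefin (800 uM stock) to start; A480 q20 s × 4 min; Activity was normalised to no-enzyme and no-compound control wells.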
* = called active by the depositor; ? = inconclusive; · = not tested or not shown; [ ] = another dose, or the depositor's remark. Unless noted, calls come from the whole dose curve; as a rule, active = well fitted curve in the direction sought with a large enough effect; inconclusive = small, poorly fitted or top-dose-only effect, or another doubt; inactive = no such curve, though single readings can be large; an effect the other way counts as inactive or inconclusive. Potency is the fitted concentration of half-maximal effect.

SMILES	Pf growth 48h	SARS PLP yeast	AmpC detergent	Sm TGR inh	Pf growth 96h	AmpC inh no detg
S=C(NCCNC(=S)Nc1ccccc1Cl)Nc1ccccc1Cl	9.3µM*	0%	1%	0%	9.3µM*	-45%
Cc1cc(C)n(CC(=O)O)c(=O)c1[N+](=O)[O-]	8%	0%	8%	40µM*	49%[5.75 µM]	-20%
Cc1ccc2cc(CN(Cc3ccc4c(c3)OCO4)Cc3nnnn3Cc3ccco3)c(=O)[nH]c2c1	?	0%	2%	?	4%	-14%
O=c1c2ccccc2nc2n1C(CSCc1ccc(Cl)cc1Cl)CS2 (stereo unspecified)	6%	3%	?	?	?	-21%
CCNC(=O)NC(=O)CSc1ccc(S(=O)(=O)N(C)C2CCCCC2)cn1	12µM*	-8%	-2%	-5%	9.3µM*	-28%
COC(=O)/C(=N/Nc1ccc(C)cc1)N1CCCc2ccccc21	?	-59%	?	-6%	12µM*	-7%
COC(=O)c1c(N2C(=O)CC(Sc3ccccc3C(=O)O)C2=O)sc2c1CCCC2 (stereo unspecified)	6%	-6%	-4%	2.5µM*	?	-38%
O=S(=O)(c1ccc2nc(Nc3ccc(Br)cc3F)ccc2c1)N1CCCCC1	·	·	3%	-7%	·	·
COc1cccc(CSc2nnnn2-c2ccc(O)cc2)c1	9.3µM*	-5%	2%	-11%	?	-30%
COc1ccc2nc(C)cc(Nc3ccc(N4CCN(C)CC4)cc3)c2c1	0%[0.00184 µM]	1%	-6%	9%	?	1%
Nc1nc(NCCCN2CCOCC2)nc(Nc2cccc(Cl)c2)c1[N+](=O)[O-]	5.9µM*	0%	-5%	7%	?	35%
Cc1ccc(CCN=c2c([N+](=O)[O-])nn(-c3ccccc3)n2O)cc1	?	-5%	5%	·	0%	-1%
CCOC(=O)c1c(N2C(=O)C=CC2=O)sc(C)c1C	-1%	-39%	-6%	0.45µM*	20%	-49%
CCNC(=O)C1Cc2ccccc2CN1S(=O)(=O)c1ccc(F)cc1 (stereo unspecified)	0.83µM*	-1%	-3%	-5%	25%	-9%
CCCC(Oc1ccc(Br)cc1)c1nc2c3cc(OC)c(OC)cc3nc(=S)n2[nH]1 (stereo unspecified)	?	-1%	4%	6%	-27%	-33%
COc1cccc(-c2cc(C(=O)Nc3ccc([N+](=O)[O-])cn3)c3ccccc3n2)c1	?	-12%	?	-3%	-6%	?
COc1cc(/C=C2/C(=O)NC(=O)N(c3ccccc3)C2=O)ccc1O	-6%	26%	-7%	?	?	-40%
CCCCCC(=O)N(c1ccc(OCC)cc1)S(=O)(=O)c1ccc2c(c1)n(C)c(=O)n2C	·	·	8%	-2%	·	·
CN(C)c1ccc(C(CNC(=O)c2ccccc2Cl)N2CCCC2)cc1 (stereo unspecified)	·	·	1%	-5%	·	·
Cc1cc(N=Nc2ccc(Cl)cc2)cc(CN2CCCC2)c1O	0.23µM*	0%	1%	?	0.29µM*	31%
Cc1ccc(C2(c3ccc(C)cc3)CC2C(=O)NC(C)C)cc1 (stereo unspecified)	-23%	-2%	3%	-11%	?	22%
COc1ccc(CCNC(=O)CNC(=O)c2nn(-c3ccc(OC)c(OC)c3)c(=O)c3ccccc23)cc1OC	9.3µM*	0%	?	-8%	60%	114%
CCCCOC(=O)C1=C(C)NC2=C(C(=O)CCC2)C1c1cc(OC)ccc1OC (stereo unspecified)	·	-1%	?	-2%	13µM*	24%
O=c1/c(=C\c2ccc3c(c2)OCO3)sc2n1CCCN=2	150%	-5%	-12%	0%	-28%	-5%
CCn1cc(C(=O)N2CCN(c3cccc(Cl)c3)CC2)c(=O)c2cc(S(=O)(=O)N3CCCCC3)ccc21	·	·	-3%	0%	·	·
CC1=CCC2([N+](=O)[O-])CN(CC(=O)O)CC1([N+](=O)[O-])C2 (stereo unspecified)	23%	3%	0%	-1%	-21%	-9%
